The values that follow come from PubChem BioAssay (NCI).

Among the test systems are SK-MEL-2 melanoma; EKVX NSCLC; SN12C renal; UO-31 renal; TK-10 renal; ACHN renal; CAKI-1 renal; A498 renal; MOLT-4 leukemia; SR leukemia; RPMI-8226 leukemia; OVCAR-8 ovarian; OVCAR-5 ovarian; OVCAR-4 ovarian; SK-OV-3 ovarian; IGROV1 ovarian; OVCAR-3 ovarian; HS 578T breast; NCI/ADR-RES ovarian; CCRF-CEM leukemia.
Test in all cases: NCI-60 one-dose screen, 48 h (100 = growth as untreated, 0 = no growth, -100 = all killed)
What all share (conditions): 10 µM unless noted

Compounds without any hit were thinned out: in the full panel of roughly 83,000, 20% have a hit.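 Results are percent growth after 48 hours of single-concentration exposure. 100 means growth as in untreated cells, lower positive values show inhibition; negative values down to -100 show cell death.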 Unmarked numbers belong to inactive results. Active and inactive are the calls of the source. The calls were made as follows: active = growth percent below 10; inactive = the rest.

Regarding `CCSC1=NC2C(N(CC)C(=O)N2CC)N1/N=C/C=C/c1ccccc1[N+](=O)[O-]` (centres undefined), the growth is 50.3% with SK-MEL-2 melanoma; 46.5% in the assay with EKVX NSCLC; 19.8% with SN12C renal; 34.6% in the assay with UO-31 renal; 70.6% in the assay with TK-10 renal; 25.1% in the assay on ACHN renal. The growth is 19.5% with CAKI-1 renal; -5.18% (active) in the assay on A498 renal; 15.1% in the assay on MOLT-4 leukemia; 15.1% in the assay on SR leukemia; 17.3% with RPMI-8226 leukemia; 8.6% (active) in the assay on OVCAR-8 ovarian. The growth is 22.8% with OVCAR-5 ovarian; 42.6% with OVCAR-4 ovarian; 28% with SK-OV-3 ovarian; 15.3% in the assay with IGROV1 ovarian; -2.75% (active) with OVCAR-3 ovarian; 6.38% (active) in the assay with HS 578T breast. Besides, the growth with NCI/ADR-RES ovarian was 4.68% (active).

With `O=C(Nc1ccc(Nc2ccncc2)cc1)c1ccc(C(=O)Nc2ccc(Nc3ccncc3)cc2)cc1`, the growth in the assay on SK-MEL-2 melanoma is 53.7%; with EKVX NSCLC it was 91.8%; in the assay on SN12C renal it was 88.1%; with UO-31 renal, 89.4%; in the assay with TK-10 renal, 137%; in the assay with ACHN renal, 97.2%. The growth in the assay with CAKI-1 renal is 81.6%; in the assay with A498 renal, 117%; in the assay on MOLT-4 leukemia, 71.5%; in the assay on SR leukemia, 52.4%; in the assay with RPMI-8226 leukemia it was 3.64% (active); in the assay with OVCAR-8 ovarian it was 74.5%. Also, the growth in the assay on OVCAR-5 ovarian was 51.1%; in the assay on OVCAR-4 ovarian, 68.1%; with SK-OV-3 ovarian, 68%; in the assay with IGROV1 ovarian it was 75.8%; with OVCAR-3 ovarian it was 111%; in the assay on HS 578T breast, 88.2%. The growth in the assay on NCI/ADR-RES ovarian was 109%.

`CCOC(=O)c1c2c(n3ccc(NC(=O)OC(C)(C)C)cc13)C(=O)c1ncccc1C2=O`: the growth was 9.26% (active) in the assay on SK-MEL-2 melanoma; -39.8% (active) in the assay with EKVX NSCLC; -31% (active) in the assay on SN12C renal; -76.4% (active) in the assay with UO-31 renal; 6.15% (active) with TK-10 renal; -41% (active) in the assay on ACHN renal. The growth is -3.67% (active) in the assay with CAKI-1 renal; -0.0751% (active) in the assay on A498 renal; 7.38% (active) in the assay with MOLT-4 leukemia; 7.58% (active) with SR leukemia; -6.66% (active) in the assay with RPMI-8226 leukemia; -11.4% (active) in the assay with OVCAR-8 ovarian. In addition, the growth in the assay on OVCAR-5 ovarian was -5.26% (active); with OVCAR-4 ovarian, 11.9%; in the assay with SK-OV-3 ovarian it was -32.9% (active); in the assay with IGROV1 ovarian it was -4.89% (active); in the assay with OVCAR-3 ovarian, -33.6% (active); in the assay on HS 578T breast, -25.3% (active). In addition, the growth in the assay on NCI/ADR-RES ovarian was -35.9% (active).

As to `CCN(CC)CCn1nc2c3c(cccc3c1=O)-c1ccccc1-2`, the growth with SK-MEL-2 melanoma was 32.8%; with EKVX NSCLC, 40.7%; in the assay with SN12C renal, 15.5%; in the assay on UO-31 renal, 6.26% (active); with TK-10 renal, 26.4%; in the assay with ACHN renal, -41.7% (active). Further, the growth in the assay with CAKI-1 renal is 18.1%; in the assay with A498 renal it was 24.3%; in the assay with MOLT-4 leukemia, 4.13% (active); with SR leukemia, 4.64% (active); in the assay with RPMI-8226 leukemia, 24.9%; in the assay on OVCAR-8 ovarian, 23.3%. Besides, the growth was 33.9% with OVCAR-5 ovarian; 51.6% in the assay on OVCAR-4 ovarian; 7.24% (active) with SK-OV-3 ovarian; 15.6% in the assay on IGROV1 ovarian; 52.5% in the assay with OVCAR-3 ovarian; 76.1% with HS 578T breast. The growth with NCI/ADR-RES ovarian is 35.1%.

As to `CC/C=C\C[C@H](O)C/C=C1/C(=O)C=C[C@@H]1C/C=C\CCCCO`, the growth with SK-MEL-2 melanoma is 62.5%; in the assay with EKVX NSCLC, 69.3%; in the assay with SN12C renal it was -15.9% (active); with UO-31 renal, -74.2% (active); with TK-10 renal, 5.32% (active); in the assay on ACHN renal it was -69.3% (active). The growth with CAKI-1 renal was 0.105% (active); in the assay on A498 renal, 100%; in the assay with MOLT-4 leukemia it was 8.39% (active); with SR leukemia it was -5.23% (active); in the assay with RPMI-8226 leukemia, -12.9% (active); in the assay on OVCAR-8 ovarian, -27.5% (active). Further, the growth was 39.2% in the assay on OVCAR-5 ovarian; 49.7% in the assay with OVCAR-4 ovarian; 83.2% with SK-OV-3 ovarian; 15.5% in the assay on IGROV1 ovarian; 2.43% (active) in the assay with OVCAR-3 ovarian; 75.6% in the assay with HS 578T breast. The growth in the assay with NCI/ADR-RES ovarian was 9.46% (active).

With `Cc1ccc(-c2cc3c(cc2O)C2CCCCC2(N2CCOCC2)O3)cc1` (centres undefined), the growth is 101% in the assay with SK-MEL-2 melanoma; 107% in the assay with EKVX NSCLC; 93.1% in the assay on SN12C renal; 84.5% in the assay with UO-31 renal; 116% in the assay with TK-10 renal; 112% with ACHN renal. Also, the growth was 96% with CAKI-1 renal; 114% in the assay on A498 renal; 84.1% in the assay with MOLT-4 leukemia; 86% in the assay with SR leukemia; 96% in the assay with RPMI-8226 leukemia; 102% with OVCAR-8 ovarian. Moreover, the growth in the assay on OVCAR-5 ovarian was 110%; in the assay with OVCAR-4 ovarian, 91%; with SK-OV-3 ovarian, 104%; in the assay on IGROV1 ovarian it was 104%; in the assay on OVCAR-3 ovarian it was 110%; in the assay with HS 578T breast it was 108%. The growth with NCI/ADR-RES ovarian was 99.1%.

As to `N#Cc1c(-c2ccccn2)[nH]c(=S)[nH]c1=O`, the growth was 93.7% with SK-MEL-2 melanoma; 101% in the assay on EKVX NSCLC; 112% in the assay with SN12C renal; 84.6% with UO-31 renal; 94.3% in the assay with TK-10 renal; 108% in the assay on ACHN renal. Further, the growth was 98.8% in the assay on CAKI-1 renal; 89.6% in the assay on A498 renal; 99.3% with MOLT-4 leukemia; 95.4% with SR leukemia; 112% in the assay on RPMI-8226 leukemia; 109% in the assay with OVCAR-8 ovarian. Further, the growth is 94.6% in the assay with OVCAR-5 ovarian; 119% in the assay with OVCAR-4 ovarian; 104% with SK-OV-3 ovarian; 110% with IGROV1 ovarian; 105% in the assay on OVCAR-3 ovarian; 109% with HS 578T breast. In the assay on NCI/ADR-RES ovarian, the growth was 109%.

Turning to `CC1OC(O[C@H]2/C=C/C=C/C=C/C=C/C=C/C=C/C=C/[C@H](C)[C@@H](O)[C@@H](C)[C@H](C)OC(=O)CC(O)CC(O)CCC(O)C(O)CC(O)C[C@]3(O)C[C@H](O)C(C(=O)O)C(C2)O3)C(O)[C@H](N)C1O` (some centres undefined), the growth was 57.6% in the assay on SK-MEL-2 melanoma; -14.3% (active) in the assay on EKVX NSCLC; -84.1% (active) in the assay with SN12C renal; -94.3% (active) in the assay on UO-31 renal; -40.7% (active) with TK-10 renal; -80.3% (active) in the assay on ACHN renal. Moreover, the growth is 36.1% in the assay with CAKI-1 renal; 9.81% (active) in the assay on A498 renal; 36.8% with CCRF-CEM leukemia; 23.8% with OVCAR-8 ovarian; -21% (active) in the assay on OVCAR-5 ovarian; 38% in the assay on SK-OV-3 ovarian. The growth in the assay with IGROV1 ovarian is 16.6%; in the assay on OVCAR-3 ovarian it was -42.3% (active); in the assay with HS 578T breast, -18.7% (active); with NCI/ADR-RES ovarian, -29.9% (active).
